Data published in PubChem BioAssay (NCI).
About 79,000 compounds went through this panel and 15% of them were active in at least one assay; those are over-represented in the sample as a whole. Values without a mark were called inactive. Active and inactive are the calls of the source. Rule as the data show it: active = growth inhibition above about 70%; inactive = the rest.

What was measured:
[1] = NCI Yeast Anticancer Drug Screen. Data for the rad52 strain (AID 147);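 also: 0% = growth of vehicle-treated control cultures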; details: S. cerevisiae rad52 mutant growth inhibition, hits give high values
Outline: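 Vehicle-treated cultures served as the reference for growth inhibition of compound-exposed yeast bearing a DNA repair mutation.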

[2] = NCI Yeast Anticancer Drug Screen. Data for the wt1 strain (AID 149);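 also: 0% = growth of vehicle-treated wt1 cultures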; details: S. cerevisiae wt1 strain (SPY 50644) growth inhibition, hits give high values
Outline: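 Measured: growth of wt1 yeast under compound versus vehicle treatment, reported as inhibition.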

[3] = NCI Yeast Anticancer Drug Screen. Data for the rad50EPP+ strain (AID 151);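 also: 0% = growth of vehicle-treated control cultures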; details: S. cerevisiae rad50 mutant strain, hits give high values
Outline: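 In this screen, rad50EPP+ yeast were exposed to compounds. Growth inhibition was scored against vehicle-treated controls.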

[4] = NCI Yeast Anticancer Drug Screen. Data for the mgt1 strain (AID 153); details: S. cerevisiae mgt1 mutant growth inhibition, hits give high values
Outline: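 mgt1 strain exposed; growth vs vehicle control recorded as inhibition.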

[5] = NCI Yeast Anticancer Drug Screen. Data for the rad50 strain (AID 155);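 also: 0% = growth of vehicle-only cultures of the same strain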; details: S. cerevisiae rad50 strain growth inhibition, hits give high values
Outline: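 Growth of the mutant yeast was measured after compound exposure and referenced to vehicle-treated cultures.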

[6] = NCI Yeast Anticancer Drug Screen. Data for the mec2-1 strain (AID 157); details: S. cerevisiae mec2-1 strain, hits give high values
Outline: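 Vehicle-treated cultures served as reference for growth inhibition of compound-exposed mec2-1 yeast.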

[7] = NCI Yeast Anticancer Drug Screen. Data for the rad14 strain (AID 159);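 also: 0% = growth of vehicle-treated control cultures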; details: S. cerevisiae rad14 strain growth inhibition, hits give high values
Outline: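 Here, inhibition of yeast growth was measured after compound exposure, using a strain with a genetic defect in DNA damage repair and vehicle-treated cultures as the reference.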

[8] = NCI Yeast Anticancer Drug Screen. Data for the sgs1 mgt1 strain (AID 161);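 also: 0% = growth of cultures given vehicle only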; details: S. cerevisiae sgs1 mgt1 strain, hits give high values
Outline: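 Mutant yeast exposed to compound; growth scored against vehicle-only wells.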

[9] = NCI Yeast Anticancer Drug Screen. Data for the CLN2oe strain (AID 163);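 also: 0% = growth of vehicle-only control cultures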; details: S. cerevisiae CLN2oe strain, hits give high values
Outline: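 Inhibition relative to vehicle-treated yeast is reported. Cells: strain with genetic alteration in cell-cycle control, grown with compound.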

[10] = NCI Yeast Anticancer Drug Screen. Data for the cln2 rad14 strain (AID 165);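 also: 0% = growth equal to vehicle treated cultures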; details: S. cerevisiae cln2 rad14 strain, hits give high values
Outline: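 Each compound was tested on cln2 rad14 yeast. Inhibition of growth was calculated against vehicle-exposed controls.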

[11] = NCI Yeast Anticancer Drug Screen. Data for the bub3 strain (AID 167); details: S. cerevisiae bub3 mutant strain, hits give high values
Outline: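 Whole-cell yeast assay. The mutant strain was incubated with compounds, and growth inhibition was determined by comparison with vehicle-treated cells.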

[12] = NCI Yeast Anticancer Drug Screen. Data for the wt2 strain (AID 169);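 also: 0% = growth of vehicle-treated yeast cultures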; details: S. cerevisiae wt2 strain growth inhibition, hits give high values
Outline: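 Inhibition of yeast growth was determined after compound treatment, normalised to controls receiving only vehicle.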

[13] = NCI Yeast Anticancer Drug Screen. Data for the mlh1 strain (AID 171);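 also: 0% = growth of vehicle-treated control cultures of the same strain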; details: S. cerevisiae mlh1 strain growth inhibition, hits give high values
Outline: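 Vehicle-normalised growth inhibition of a repair- or checkpoint-altered yeast strain following compound treatment.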

[14] = NCI Yeast Anticancer Drug Screen. Data for the sgs1 strain (AID 173);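 also: 0% = growth of vehicle-only control cultures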; details: S. cerevisiae sgs1 mutant, hits give high values
Outline: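 Screen format: yeast with repair or checkpoint alterations, compound exposure, growth read relative to vehicle.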

[15] = NCI Yeast Anticancer Drug Screen. Data for the mlh1 rad18 strain (AID 175); details: S. cerevisiae mlh1 rad18 strain growth inhibition, hits give high values
Outline: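 Vehicle-treated cultures served as the reference for growth inhibition in a yeast strain carrying DNA damage repair alterations exposed to each compound.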

[16] = at 5.0 µM (retest, dose inferred, filed as 0.5)
[17] = at 50.0 µM (retest, dose inferred, filed as 5.0)

## COc1ccc(OC)c2cc3ccccc3cc12
[1]; at 1.2 µM
  growth inhibition: 11%
[1]; at 3.7 µM
  growth inhibition: -9%
[1]; at 11.0 µM
  growth inhibition: 6%
[1]; at 33.0 µM
  growth inhibition: 10%
[1]; at 100.0 µM
  growth inhibition: 17%
[2]; at 1.2 µM
  growth inhibition: -19%
[2]; at 3.7 µM
  growth inhibition: -19%
[2]; at 11.0 µM
  growth inhibition: -12%
[2]; at 33.0 µM
  growth inhibition: -8%
[2]; at 100.0 µM
  growth inhibition: -4%
[3]; at 1.2 µM
  growth inhibition: -13%
[3]; at 3.7 µM
  growth inhibition: 7%
[3]; at 11.0 µM
  growth inhibition: 46%
[3]; at 33.0 µM
  growth inhibition: 52%
[3]; at 100.0 µM
  growth inhibition: 60%
[4]; at 1.2 µM
  growth inhibition: 25%
[4]; at 3.7 µM
  growth inhibition: 14%
[4]; at 11.0 µM
  growth inhibition: 15%
[4]; at 33.0 µM
  growth inhibition: 18%
[4]; at 100.0 µM
  growth inhibition: 24%
[5]; at 1.2 µM
  growth inhibition: -1%
[5]; at 3.7 µM
  growth inhibition: -1%
[5]; [16]
  growth inhibition: 52%
[5]; at 11.0 µM
  growth inhibition: 10%
[5]; at 33.0 µM
  growth inhibition: 17%
[5]; [17]
  growth inhibition: 81% (active)
[5]; at 50.0 µM
  growth inhibition: 74.3% (active)
[5]; at 100.0 µM
  growth inhibition: 4%
[6]; at 1.2 µM
  growth inhibition: -5%
[6]; at 3.7 µM
  growth inhibition: -11%
[6]; [16]
  growth inhibition: 63%
[6]; at 11.0 µM
  growth inhibition: -6%
[6]; at 33.0 µM
  growth inhibition: 21%
[6]; [17]
  growth inhibition: 87% (active)
[6]; at 50.0 µM
  growth inhibition: 85.2% (active)
[6]; at 100.0 µM
  growth inhibition: 8%
[7]; at 1.2 µM
  growth inhibition: -4%
[7]; at 3.7 µM
  growth inhibition: -6%
[7]; at 11.0 µM
  growth inhibition: -3%
[7]; at 33.0 µM
  growth inhibition: 4%
[7]; at 100.0 µM
  growth inhibition: 18%
[8]; [16]
  growth inhibition: -24%
[8]; [17]
  growth inhibition: 27%
[8]; at 50.0 µM
  growth inhibition: 73.1% (active)
[9]; at 1.2 µM
  growth inhibition: 12%
[9]; at 3.7 µM
  growth inhibition: 14%
[9]; at 11.0 µM
  growth inhibition: 16%
[9]; at 33.0 µM
  growth inhibition: 19%
[9]; at 100.0 µM
  growth inhibition: 3%
[10]; [16]
  growth inhibition: 46%
[10]; [17]
  growth inhibition: 51%
[10]; at 50.0 µM
  growth inhibition: 39.6%
[11]; at 1.2 µM
  growth inhibition: 22%
[11]; at 3.7 µM
  growth inhibition: 8%
[11]; [16]
  growth inhibition: 36%
[11]; at 11.0 µM
  growth inhibition: 22%
[11]; at 33.0 µM
  growth inhibition: 33%
[11]; [17]
  growth inhibition: 64%
[11]; at 50.0 µM
  growth inhibition: 89.7% (active)
[11]; at 100.0 µM
  growth inhibition: 32%
[12]; at 1.2 µM
  growth inhibition: -23%
[12]; at 3.7 µM
  growth inhibition: -28%
[12]; at 11.0 µM
  growth inhibition: -16%
[12]; at 33.0 µM
  growth inhibition: -8%
[12]; at 100.0 µM
  growth inhibition: 9%
[13]; at 1.2 µM
  growth inhibition: 14%
[13]; at 3.7 µM
  growth inhibition: 9%
[13]; at 11.0 µM
  growth inhibition: 8%
[13]; at 33.0 µM
  growth inhibition: 20%
[13]; at 100.0 µM
  growth inhibition: 19%
[14]; at 1.2 µM
  growth inhibition: -12%
[14]; at 3.7 µM
  growth inhibition: -12%
[14]; at 11.0 µM
  growth inhibition: -5%
[14]; at 33.0 µM
  growth inhibition: -1%
[14]; at 100.0 µM
  growth inhibition: 7%
[15]; [16]
  growth inhibition: 48%
[15]; [17]
  growth inhibition: 81% (active)
[15]; at 50.0 µM
  growth inhibition: 70.2% (active)

## CC(=O)OCc1ccc(O)c(C=O)c1
[1]; at 1.2 µM
  growth inhibition: 1%
[1]; at 3.7 µM
  growth inhibition: 1%
[1]; at 11.0 µM
  growth inhibition: -10%
[1]; at 33.0 µM
  growth inhibition: 18%
[1]; at 100.0 µM
  growth inhibition: 57%
[2]; at 1.2 µM
  growth inhibition: -26%
[2]; at 3.7 µM
  growth inhibition: -4%
[2]; at 11.0 µM
  growth inhibition: -23%
[2]; at 33.0 µM
  growth inhibition: 8%
[2]; at 100.0 µM
  growth inhibition: 18%
[3]; at 1.2 µM
  growth inhibition: -6%
[3]; at 3.7 µM
  growth inhibition: -2%
[3]; at 11.0 µM
  growth inhibition: -10%
[3]; at 33.0 µM
  growth inhibition: 14%
[3]; at 100.0 µM
  growth inhibition: 60%
[4]; at 1.2 µM
  growth inhibition: -24%
[4]; at 3.7 µM
  growth inhibition: -17%
[4]; at 11.0 µM
  growth inhibition: -18%
[4]; at 33.0 µM
  growth inhibition: 6%
[4]; at 100.0 µM
  growth inhibition: 25%
[5]; at 1.2 µM
  growth inhibition: -5%
[5]; at 3.7 µM
  growth inhibition: -20%
[5]; [16]
  growth inhibition: 16%
[5]; at 11.0 µM
  growth inhibition: 10%
[5]; at 33.0 µM
  growth inhibition: 6%
[5]; [17]
  growth inhibition: 66%
[5]; at 50.0 µM
  growth inhibition: 77.5% (active)
[5]; at 100.0 µM
  growth inhibition: 59%
[6]; at 1.2 µM
  growth inhibition: -13%
[6]; at 3.7 µM
  growth inhibition: -13%
[6]; [16]
  growth inhibition: 0%
[6]; at 11.0 µM
  growth inhibition: -29%
[6]; at 33.0 µM
  growth inhibition: -11%
[6]; [17]
  growth inhibition: 41%
[6]; at 50.0 µM
  growth inhibition: 56.9%
[6]; at 100.0 µM
  growth inhibition: 35%
[7]; at 1.2 µM
  growth inhibition: -5%
[7]; at 3.7 µM
  growth inhibition: -2%
[7]; at 11.0 µM
  growth inhibition: 2%
[7]; at 33.0 µM
  growth inhibition: 14%
[7]; at 100.0 µM
  growth inhibition: 81% (active)
[8]; [16]
  growth inhibition: 36%
[8]; [17]
  growth inhibition: 89% (active)
[8]; at 50.0 µM
  growth inhibition: 62.5%
[9]; at 1.2 µM
  growth inhibition: -5%
[9]; at 3.7 µM
  growth inhibition: 1%
[9]; at 11.0 µM
  growth inhibition: 11%
[9]; at 33.0 µM
  growth inhibition: -12%
[9]; at 100.0 µM
  growth inhibition: -2%
[10]; [16]
  growth inhibition: 15%
[10]; [17]
  growth inhibition: 30%
[10]; at 50.0 µM
  growth inhibition: 49.7%
[11]; at 1.2 µM
  growth inhibition: -7%
[11]; at 3.7 µM
  growth inhibition: -7%
[11]; [16]
  growth inhibition: 25%
[11]; at 11.0 µM
  growth inhibition: -7%
[11]; at 33.0 µM
  growth inhibition: -8%
[11]; [17]
  growth inhibition: 82% (active)
[11]; at 50.0 µM
  growth inhibition: 2.85%
[11]; at 100.0 µM
  growth inhibition: -11%
[12]; at 1.2 µM
  growth inhibition: -36%
[12]; at 3.7 µM
  growth inhibition: -30%
[12]; at 11.0 µM
  growth inhibition: -28%
[12]; at 33.0 µM
  growth inhibition: -11%
[12]; at 100.0 µM
  growth inhibition: 32%
[13]; at 1.2 µM
  growth inhibition: 0%
[13]; at 3.7 µM
  growth inhibition: -7%
[13]; at 11.0 µM
  growth inhibition: -5%
[13]; at 33.0 µM
  growth inhibition: 24%
[13]; at 100.0 µM
  growth inhibition: 30%
[14]; at 1.2 µM
  growth inhibition: -11%
[14]; at 3.7 µM
  growth inhibition: -5%
[14]; at 11.0 µM
  growth inhibition: 10%
[14]; at 33.0 µM
  growth inhibition: 34%
[14]; at 100.0 µM
  growth inhibition: 63%
[15]; [16]
  growth inhibition: 26%
[15]; [17]
  growth inhibition: 61%
[15]; at 50.0 µM
  growth inhibition: 48.7%
